Key:
Experiment in all cases: PBM binding z-score (relative to random genomic background probes); higher = stronger binding; sequences stand for … in GC…GCGATTGACAGCGTAGAATGAAGG
[1] = test system: RARb homodimer (NR concentration 270 nM)
Summary of the method: (§1)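 Binding z-scores take random background probes as their reference. They come from custom Agilent 4×180K protein-binding microarrays incubated 1 h with ligand-free nuclear receptor dimers, with antibodies against each partner (one per run) detecting binding. Scanned fluorescence was regression-normalized.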

[2] = test system: RARg:RXRa (NR concentration 270 nM, RXRa partner concentration 90 nM)
Summary of the method: as §1

[3] = test system: RARg homodimer (NR concentration 270 nM)
Summary of the method: as §1

[4] = test system: RXRa DBDmut IVT, anti-RXR (DBD mutation: RXRa K156A/R161A, NR concentration 90 nM)
Summary of the method: as §1

[5] = test system: RXRa homodimer (NR concentration 180 nM)
Summary of the method: as §1

[6] = test system: THRa:RXRa (NR concentration 90 nM, RXRa partner concentration 90 nM)
Summary of the method: as §1

[7] = test system: THRa homodimer (NR concentration 90 nM)
Summary of the method: as §1

[8] = test system: VDR:RXRa (NR concentration 270 nM, RXRa partner concentration 90 nM)
Summary of the method: as §1

[9] = test system: VDR homodimer (NR concentration 270 nM)
Summary of the method: as §1

Sequence	PBM binding z-score [1]	PBM binding z-score [2]	PBM binding z-score [3]	PBM binding z-score [4]	PBM binding z-score [5]	PBM binding z-score [6]	PBM binding z-score [7]	PBM binding z-score [8]	PBM binding z-score [9]
ACTAGTTGGTCAGCTGAGGTCACACAGAATTCGG	4.54	4.18	4.44	1.41	4.19	5.12	5.11	4.42	3.47
CTCGAAAGGTCGTGCTCAGGTGAGTATACCAAAC	2.75	5.07	3.86	2.05	4.63	4.17	1.08	3.39	1.2
CGTCCAAGGTCCGCAGGTCAGTGAAAGCGACGTG	2.24	1.06	1.49	0.0611	0.267	1.04	0.0358	-0.111	-0.00185
TCTGCTAGGTCAGTTGGTCAGCCAACGAGCTGCC	2.3	2.84	3.3	0.162	0.782	1.06	-0.436	-0.0135	-0.81
TCTTATAGATCAAAGGTTAAGAAAGCCGAAGCCT	1.4	2.16	1.15	1.21	3.93	1.51	-0.709	2.27	0.214
ATCTCTAGGTAAAGATAGTTCAGGGAATGCAAAT	0.997	0.771	0.846	0.0937	0.459	0.742	0.0152	0.786	0.47
GCGACAGGGGCATCAGCAGGTTACCATAACTTAA	1.23	1.9	0.934	0.988	0.871	1.61	0.015	0.517	0.188
ACTAGTTGGTGAGCTGAGGTCACACACAATTCGG	3.86	3.85	3.11	0.874	4.01	4.44	5.07	3.55	3.31
TAGCCTAGGTCAGATCGGGCCAGAATACGCTATA	1.78	2.58	2.95	-0.569	1.29	4.06	-0.133	0.522	-0.288
CGTCCAAGGTCATAGAAGGTCAGTGAAGACAGAT	5.56	6.7	7.06	4.03	6.78	5.07	2.62	6.34	4
GCTAGCAGGCCATTTGGGCCACTCAATGACGGGC	-0.576	-0.489	0.0153	-0.353	-0.706	-0.537	-1.01	-0.859	-0.669
ACTATTAGTTGAGACGAGGGCACCCGATAGGTTG	1.01	0.598	1.02	0.586	0.681	2.57	0.574	0.529	0.89
ACTATTAGTTGAGACGTGGGCAACCGATAGGTTG	-0.524	-0.179	0.239	-0.00277	-0.275	-0.642	-1.02	-0.5	-0.369
CTCGAAAGGTCGGTTGATGTGAGTATACGGATAA	1.8	2.39	2.37	0.767	1.96	2.01	-0.0197	1.17	0.986
CCTCGAAGGACAACAGGAGGTCAGAGCTGCCAGA	3.42	3.4	3.28	0.237	1.89	2.58	0.731	1.73	0.641
CCGACTGGGCCAGAAAGGTTACCATACCATCCGG	1.97	1.28	0.921	-0.772	1.58	1.04	-0.354	0.479	0.0109
TCTAGTTGGGCACGGAGGTCACACACGACGGGTA	4.1	4.07	3.83	0.548	4.43	3.34	1.83	4.08	2.63
AGAATGAGGTTATACGTAGATCAGGGATGAAAGT	1.04	1.74	1.27	1.92	2.47	2.23	0.607	1.47	0.865
ATATGTAGGTTAATGGTCATTCAGGTTGGTTCGC	1.75	1.02	1.11	0.788	1.14	0.905	0.945	1.32	1.34
AGAATGAGGTTATTAAGATCAGGGGATTGCGGTC	0.919	1.03	0.573	1.97	1.49	2	0.811	2.36	1.35
TCTGCTAGGTCAGTTGGTCAGGTAACGAGCTGCC	2.67	2.55	3.52	0.427	0.908	1.95	0.951	-0.0561	-0.545
ATGTCTAGGTAAAGTTCAGTGAAAGATCGATAGA	2.59	2.12	2.62	1.25	1.5	1.17	0.000451	1.8	2.39
AGTCAAAGTTCATCTAAGTAACGTAAGATATGCT	3.78	5.58	6.53	4.81	5.21	2.57	-0.213	4.76	4.88
ATCGAAAGGTCGACGAGGTGAGTGTACACCGTTT	3.22	4.45	4.1	1.71	4.92	3.71	1.21	5.55	1.52

— the supplement of paper PMC6555819
